Vaccinia mCherry – qHTS for Stage-Specific Inhibitors of Vaccinia Orthopoxvirus: mCherry Reporter Primary qHTS | 310,000 compounds, 0.63% hits | AID 720579, 2013 | Potency, µM (series often up to 36.5 µM), for the others: at the highest dose activity change, negative = inhibition, actives largely listed as inhibitors | Vaccinia virus mCherry reporter infection, fluorescence; calls by dose curve; tested in A549 cells; also: potency is read from the fitted curve at half-maximal effect; nearly all actives have a fitted effect of over 35% in size
MARV entry inh – qHTS for inhibitors of binding or entry into cells for Marburg Virus. Marburg virus pseudotyped entry inhibition, cell reporter. 300,000 compounds, 1.8% hits. Potency, µM (highest dose often 37.8 µM), for the others: at the highest dose activity change, negative = inhibition, hits mostly inhibitors; calls by dose curve; tested in HEK293 cells; also: potency is read from the fitted curve at half-maximal effect
FMDV inh – High Throughput Screening for Foot and Mouth Disease Virus Antivirals | FMDV antiviral cell-based qHTS | Potency, µM (top dose mostly 57.9 µM), for inactives: at the top dose activity change, negative = inhibition, most hits filed as inhibitors | 410,000 compounds, 1.2% hits | AID 1159524, 2015; calls by dose curve; tested in HEK293T cells; also: read-out not given here; potency is read from the fitted curve at half-maximal effect; nearly all actives have a fitted effect of over 45% in size
Vaccinia Venus – qHTS for Stage-Specific Inhibitors of Vaccinia Orthopoxvirus: Venus Reporter Primary qHTS | Potency, µM (series often up to 36.5 µM), for inactives: top-dose activity change, negative = inhibition, actives largely listed as inhibitors | AID 720580, 2013 | 330,000 compounds, 0.46% hits | Vaccinia virus Venus reporter expression, fluorescence; calls by dose curve; tested in A549 cells; also: potency is read from the fitted curve at half-maximal effect; nearly all actives have a fitted effect of over 30% in size
Lassa entry inh – qHTS for Inhibitors of binding or entry into cells for Lassa Virus. Lassa virus pseudotype entry inhibition, cell reporter. Potency, µM (titrated, usually from 37.9 µM), for the others: top-dose activity change, negative = inhibition, hits mostly inhibitors. 300,000 compounds, 1.2% hits. AID 540256, 2011; calls by dose curve; tested in HEK293 cells; also: potency is read from the fitted curve at half-maximal effect; nearly all actives have a fitted effect of over 50% in size
HCMV antiviral – qHTS Assay for inhibitors of the human cytomegalovirus (HCMV); activity change, negative = inhibition, % at 57.5 µM; HFF cells, HCMV-luciferase reporter, 72 h; stronger effect = lower value; AID 1259415, 2018; 410,000 compounds, 4.5% hits; in the data active = activity change below about -60%; inconclusive = no clear call, values can overlap the other calls; inactive = above about -39%
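HFF cells seeded 16 h at 37C, treated with compounds, infected with luciferase-reporter HCMV at MOI 1 PFU/cell; luciferase read at 72 h post infection, normalized to buffer-only and Salinomycin controls.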
* marks the source's active call; other numbers are inactive results; i = inactive; ? = inconclusive; . = no result given; ! = not active in a repeat; [ ] = dose if it differs, or a comment. An excerpt weighted towards active compounds, which were near 6.5% of everything screened. % is scaled to controls: 0 for no effect and ±100 for the full control effect.

SMILES	Vaccinia mCherry	MARV entry inh	FMDV inh	Vaccinia Venus	Lassa entry inh	HCMV antiviral
CCc1nc(Nc2ccc(N3CCN(C(C)=O)CC3)cc2)c2oc3ccccc3c2n1	-29%	?	?	-24%	?	-5
CCOC(=S)SCC(=O)Nc1nc(C)c(C)s1	.	.	-1%	.	.	65
O=C(NCc1ccccc1)c1nc(S(=O)(=O)Cc2ccc(F)cc2)ncc1Cl	-12%[7.34 µM]	?	32µM*	-14%[7.34 µM]	?	-98*
COc1ccc(-c2cc(C(F)(F)F)nc(SCC(=O)NCC(C)C)n2)cc1OC	i[7.34 µM]	2%[46.1 µM]	-17%	-7%[7.34 µM]	?	-7
Cc1cc(C(=O)N(Cc2cc3cc4c(cc3nc2N2CCOCC2)CCC4)CC2CCCO2)c(=O)[nH]c1C (centres undefined)	-6%	.	22%	-19%	.	.
Nc1[nH]c(C(=O)c2ccccc2)c(-c2ccncc2)c1C(=O)NC1CC1	i	.	-22%	5%	.	-10
CCCC1=Nc2cc(C(=O)NCCCOC(C)C)ccc2Sc2ccccc21	.	?	-16%	.	6.5µM*	?
COc1ccc(-n2c(C)cc(C(=O)CCl)c2C)cc1	.	.	28µM*	.	.	-90*
COCCN(C(=O)COC(=O)/C=C/c1ccc(C(F)(F)F)cc1)c1c(N)n(Cc2ccccc2)c(=O)[nH]c1=O	13µM*	-29%	-29%	?	?	-11
Cc1ccc2nc(-c3ccc4c(c3)OCCO4)cn2c1	i	?	3.2µM*	-18%	1µM*	-103*
COCCNC(=S)NN=C1CCC(c2ccccc2)CC1 (centres undefined)	?	-2%[46.1 µM]	-4%	-8%	-28%[46.1 µM]	?
Cc1ccc(S(=O)(=O)NC(=NC2CCCCC2)c2ccc(Cl)cc2)cc1	i	-11%[46.1 µM]	-7%	2%	-6%	.
O=C(CSc1nc(-c2cccs2)nc2cc(=O)[nH]n12)Nc1cccc(C(F)(F)F)c1	1%	.	-15%	-7%	4%[46.1 µM]	-6
COc1ccc(CCN(C)c2ncnc3sccc23)cc1OC	.	.	28µM*	.	.	?
Cc1nc(-c2ccc(C(=O)Nc3ccc(F)cc3)cc2)cs1	i	6.3µM*	-16%	-20%	?	?
COc1ccc(Nc2ncc(C(=O)N3CCN(c4ccc(F)cc4)CC3)c3ccccc23)cc1	-21%	?	?	-15%	?	-105*!
COc1cc(OC)c(OC)cc1CN1CCC(n2cc(C(=O)N3CCCCC3)nn2)CC1	-15%	.	-9%	-12%	.	.
O=C(NC1CCN(Cc2ccccc2)CC1)c1ccc(Cn2c(=S)[nH]c3ccc(N4CCOCC4)cc3c2=O)cc1	-1%	2.8µM*	20%	-10%	?	49
CC(C)c1cc(NCC2CCCO2)n2c(nc3ccccc32)c1C#N (centres undefined)	.	?	?	.	?	-60*
CCC(C)NC(=O)[C@@H]1CCCN1C(=O)C1CCN(S(=O)(=O)c2ccc(C)cc2)CC1 (some centres undefined)	.	.	-5%	.	.	0
O=C1CCC[C@H]2[C@@H](Cc3ccccc3)[C@@H](NCC3CCCCC3)CC[C@]23CCCN13	.	.	.	.	.	13
Oc1c(Cl)cc(Cl)cc1/C=C/c1ccc2cccc(O)c2n1	2.5µM*	?	-25%	182%	?	-38
CC1=CC(C)CC(C)OC(=O)CC(c2ccc(O)cc2)NC(=O)C(Cc2c(Br)[nH]c3ccccc23)N(C)C(=O)C(C)NC(=O)C(C)C1 (centres undefined)	32µM*	0.32µM*	-27%	35µM*	0.4µM*	-98*
Cc1cccc(CC(=O)N[C@@H](Cc2ccccc2)C(O)c2nc3ccccc3[nH]2)c1 (some centres undefined)	.	.	.	.	.	-9
O=c1/c(=C\c2ccccn2)sc2n1CN(c1ccccc1)CN=2	.	14%	.	.	.	.
SMILES	Vaccinia mCherry	MARV entry inh	FMDV inh	Vaccinia Venus	Lassa entry inh	HCMV antiviral
O=C(CC1CC1)N1CC(=O)N2[C@H](CO)[C@@H](c3ccc(Br)cc3)[C@@H]2C1	.	.	.	.	.	5
COc1cc(/C=N/Nc2nc3c(c(=O)n(C)c(=O)n3C)n2Cc2ccccc2)ccc1OC(=O)c1ccco1	i	?	14µM*	-12%	?	39
c1ccc(-c2ncc3c(ccc4ccccc43)n2)cc1	-25%	?	-60%	-10%	3.5µM*	?
Cc1ccc(NC(=O)Cn2c3ccc(F)cc3c3nc4n(c(=O)c32)CCS4)cc1F	i	?	-16%	7%	?	-72*
COc1cc(=O)n2c(c1C(=O)NC(C)c1ccco1)CCN(C(=O)c1ccnc(Cl)c1)CC2 (centres undefined)	-12%	.	-5%	-8%	.	.
COC(=O)[C@@H]1[C@@H](CO)[C@@H]2Cn3c(ccc(Br)c3=O)[C@@H]2N1CCc1ccccc1	.	.	.	.	.	-33
OC[C@@H]1CN(Cc2ccc(-c3ccccc3)cc2)C[C@H](n2cnc3c(NCc4ccncc4)ncnc32)O1	10µM*	.	-4%	?	.	-91*
O=C(Nc1ccc(Cl)cc1Cl)[C@@H]1CC=C[C@@H]2CCN(Cc3ccccc3)C(=O)[C@@H]21	-27%	.	.	-18%	.	.
C[C@H](Cc1ccccc1)Nc1ncnc2c1ncn2[C@@H]1O[C@H](CO)[C@H](O)[C@H]1O	.	23%	.	.	.	.
O=C(Nc1ccc(N2CCOCC2)cc1)c1cccc(S(=O)(=O)N2CCCCC2)c1	-21%	7%	?	-15%	11%	-21
O=c1c(S(=O)(=O)c2ccccc2)cn(Cc2cccc(F)c2)c2cc(N3CCOCC3)c(F)cc12	-9%	.	-15%	-20%	?	-71*
Fc1cc(F)c(NC(=S)N2CCOCC2)c(F)c1	9%	2%	-17%	-6%	3%	-19
Cc1cc[n+](C2CCCCC2)c2ccccc12	-8%	.	.	-9%	.	.
Cc1cc(N2CCN(C)CC2)nc2ccc(NC(=O)Nc3ccccc3Cl)cc12	-9%	.	20%	-11%	?	-100*
Cc1nc2ccc(Cl)cc2c(-c2ccccc2)c1C(=O)N(C)C	.	.	3%	.	.	-4
CCOC(=O)c1c(C)oc2c(F)c(F)c(F)c(F)c2c1=O	.	?	11µM*	-29%	?	-104*
CCOC(=O)/C=C/[C@H]1CC2(CCO1)SCCCS2	-30%	.	39%	-8%	.	6
CCOc1cccc(C(=O)Nc2nc(-c3ccc(S(=O)(=O)N4CCOCC4)cc3)cs2)c1	.	-1%	18µM*	-24%	?	-13
O=C(O)c1ccccc1C(=O)Nc1ccc(Oc2ccccc2)cc1	-19%	1%[46.1 µM]	21%	-4%	3%	-16

Bioassay records deposited in PubChem BioAssay by National Center for Advancing Translational Sciences (NCATS).
